Measured values taken from PubChem BioAssay AID584 (National Center for Advancing Translational Sciences (NCATS), 2007).
In all, about 71,000 compounds went through this assay and about 65 (0.09%) were called active. Where a call stands in place of a potency, no number is given. Many of the other results were omitted from the sample, so actives are more common in it than they were. A number with no mark means an inactive call. Calls come from the whole dose curve; as a rule, active = well fitted curve in the direction sought with a large enough effect; inconclusive = small, poorly fitted or top-dose-only effect; inactive = flat fitted curve, though single readings scatter.

target: Beta-lactamase (Escherichia coli (strain K12)) (UniProt P00811); experiment: Promiscuous and Specific Inhibitors of AmpC Beta-Lactamase (assay with detergent); settings: purified AmpC, nitrocefin hydrolysis with detergent; series mostly up to 28.7 µM
Sequence (P00811 whole entry, looked up): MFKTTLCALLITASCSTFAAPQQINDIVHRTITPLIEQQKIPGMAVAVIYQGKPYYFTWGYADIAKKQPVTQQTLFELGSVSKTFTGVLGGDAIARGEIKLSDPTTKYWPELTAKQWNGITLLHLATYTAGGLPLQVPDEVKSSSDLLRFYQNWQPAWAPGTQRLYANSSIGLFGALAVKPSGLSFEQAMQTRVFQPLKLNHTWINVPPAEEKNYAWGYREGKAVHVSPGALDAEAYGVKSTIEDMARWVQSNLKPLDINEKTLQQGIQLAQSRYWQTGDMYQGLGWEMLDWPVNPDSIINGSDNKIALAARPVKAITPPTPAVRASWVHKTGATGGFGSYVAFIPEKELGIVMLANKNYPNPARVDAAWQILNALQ
Method: NIH Molecular Libraries Screening Centers Network [MLSCN]
NIH Chemical Genomics Center [NCGC]
PI Name: Shoichet, Brian K.
This aggregation profiling approach exploits the sensitivity of aggregate formation to detergent. Inhibition of b-lactamase is measured in the presence and absence of 0.01% Triton X-100. This particular assay had the prescence of 0.01% Triton X-100. See Pubchem assay "Promiscuous and Specific Inhibitors of AmpC Beta-Lactamase (assay without detergent)" for related screen. Compounds that inhibit only in the absence of detergent are considered likely promiscuous aggregators.
A screen of 1,030 compounds was performed in Brian Shoichet's lab in 96-well format. AmpC activity was measured by following the absorbance at 480 nm. Nitrocefin is a chromogenic substrate: while nitrocefin is yellow (lmax 390 nm), the product of its hydrolysis is red (lmax 486 nm, 17,000 M-1). AmpC beta lactamase was provided by Brian Shoichet and Brian Feng, UCSF.
NCGC Assay Protocol Summary:
20 mM phosphate buffer, pH 7.0
Triton X-100: No Detergent screen: 0.0001%, Detergent screen: 0.01%.
Buffer in columns 3 and 4 as negative control (no enzyme).
5.3 nM AmpC in columns 1, 2, 5-48. Titration of UCSF compound 9 control (from 10 mM, then 1:2) pin-transferred to column 2. Column 1 is neutral (100% activity).
Six uL of reagents were dispensed to 1536-well Greiner black clear bottom plates. Compounds and controls (23 nL) were transferred via Kalypsys PinTool. The plates were incubated for 15 min at room temperature, and then 2 uL of 800 uM solution of nitrocefin was added to start the reaction. The plates were immediately transferred to and read every 20 seconds for 4 min on ViewLux (Perkin-Elmer) High-throughput CCD imager using 480 nm absorbance protocol. During dispense, reagent bottles were kept submerged into 4 deg C water bath.
Keywords: NIH Roadmap, MLSCN, MLI, MLSMR, qHTS, NCGC, AmpC Beta-Lactamase, Aggregation
Potency is the fitted concentration of half-maximal effect.

| SMILES | Potency | activity change, negative = inhibition |
| --- | --- | --- |
| COC(=O)[C@@]1(Cc2ccc(OC)cc2)[C@H]2c3cc(C(=O)N4CCCC4)n(Cc4ccc(C(F)(F)F)nc4)c3C[C@H]2CN1C(=O)c1ccccc1 |  | inactive |
| Cn1nc(-c2ccc(Cl)cc2)c2cc(C(=O)NCc3ccco3)sc21 |  | inactive |
| Fc1ccccc1CCNc1nnnn1-c1ccccc1 |  | inactive |
| O=C(c1cccc(S(=O)(=O)N2CCOCC2)c1)N1CCOCC1 |  | inactive |
| CCCCOc1ccc(Cl)cc1CSc1nncn1N |  | inactive |
| O=S(=O)(Nc1ccc2nc(-c3ccco3)[nH]c2c1)c1ccccc1 |  | inactive |
| COc1ccc(CCNc2ncnc3nc[nH]c23)cc1OC |  | inactive |
| c1ccc2nc(C3=NCCN3)cnc2c1 |  | inactive |
| CC(C)CC(=O)N=C1SC2CS(=O)(=O)CC2N1CCc1ccccc1 (stereo not given) |  | inactive |
| CC(=O)/C(C)=N\O |  | inactive |
| COc1ccc(OC)c(C2N(c3ccccn3)C(=O)C3CCCN32)c1 (stereo not given) |  | inactive |
| O=C(CS(=O)(=O)c1cn(Cc2cccc(F)c2)c2ccccc12)N1CCCCC1 |  | inactive |
| CCCN(CCC)CCNC(=O)c1cc2c(C)nc3ccccc3c2o1 |  | inactive |
| CCC(C)(C)n1nnnc1C(c1cccs1)N1CCN(c2nc3ccccc3s2)CC1 (stereo not given) |  | inactive |
| CC(=O)N1CCc2cc(S(=O)(=O)Nc3ccccc3N3CCN(C)CC3)ccc21 |  | inactive |
| O=C(Nc1ccccc1F)c1cc(S(=O)(=O)N2CCCCC2)cs1 |  | inactive |
| Cc1ccc(F)cc1NC(=O)c1ccc2c(c1)OCO2 |  | inactive |
| Cc1ccccc1C(=O)NCCN=C1NS(=O)(=O)c2ccccc21 |  | inactive |
| O=C(c1ccccc1-c1ccccc1)N1CCOCC1 |  | inactive |
| C=CCNC(=O)c1ccc(C)c(Br)c1 |  | inactive |
| CCNC(=O)N1CCNC(=O)C1CC(=O)Nc1ccc(C(=O)OCC)cc1 (stereo not given) |  | inactive |
| Nc1scc(-c2ccncc2)c1Cl |  | inactive |
| O=C1c2ccccc2C(Nc2ccc3c(c2)OCCO3)N1Cc1ccco1 (stereo not given) |  | inactive |
| COC(=O)c1ccc(NC(=O)CSc2nnc(-c3ccncc3)n2C)cc1 |  | inactive |

| SMILES | Potency | activity change, negative = inhibition |
| --- | --- | --- |
| CC(=NCc1ccco1)C1=C(O)c2ccccc2C1=O |  | inactive |
| C[C@H]1O[C@@H](CC(=O)O)Cc2c1c(O)c1c(O)cc(-c3cc(=O)c4c(=O)c5c(c(=O)c=4c3=O)C[C@H](CC(=O)O)O[C@@H]5C)c(O)c1c2O |  | -3.2% [at 5.75 µM] |
| O=C1c2oc3ccc(Br)cc3c(=O)c2C(c2cccc(F)c2)N1CCO (stereo not given) |  | inactive |
| N#C/C(=C\c1ccc(O)c(O)c1)C(=O)NCc1ccccc1 |  | inactive |
| CCOC(=O)c1ccc(N2C(=O)CC(N3CCC(C(=O)OCC)CC3)C2=O)cc1 (stereo not given) |  | inactive |
| Clc1ccc(Nc2nc(-c3cccs3)cs2)nc1 |  | inactive |
| O=C(c1ccco1)N1CCC[C@@]2(CCN(Cc3nccs3)C2)C1 |  | inactive |
| Cc1cc(N2C(=O)c3ccc(C(=O)NCc4ccccc4)cc3C2=O)no1 |  | inactive |
| CCCCCCn1c(CN2CCCC(C)C2)nc2c1c(=O)n(C)c(=O)n2C (stereo not given) |  | inactive |
| Cc1ccn2cc(-c3nonc3C)cc2c1 |  | inactive |
| COc1ccccc1OCCOc1ccc(/C=N/n2cnnc2)cc1 |  | inactive |
| O=C(NCc1ccco1)c1ccc(CS(=O)(=O)Cc2ccc(F)cc2)o1 |  | inactive |
| COC(=O)c1oc2ccc(Br)cc2c1NC(C)=O |  | inactive |
| Cc1ccc(CNC(=O)CN2CCN(Cc3ccc(Cl)cc3)C2=O)cc1 |  | inactive |
| O=C1c2oc3ccccc3c(=O)c2C(c2cccc(O)c2)N1c1ccccn1 (stereo not given) |  | inactive |
| COc1ccccc1-n1nnnc1S(=O)(=O)Cc1ccc(Cl)cc1 |  | inactive |
| O=S(=O)(c1ccc(OCC(O)CN2CCN(c3ccccc3Cl)CC2)cc1)N1CCOCC1 (stereo not given) |  | inactive |
| COc1ccccc1CN1CC2(CCN(S(=O)(=O)c3ccccc3)CC2)C1 |  | inactive |
| CCCCCCCCCCCC(=O)O[C@H](CC(=O)O)C[N+](C)(C)C |  | inactive |
| CC(C)c1cc(C(=O)O)on1 |  | inactive |
| CC[C@@](O)(C(=O)O)c1cc2n(c(=O)c1CO)Cc1cc3ccccc3nc1-2 |  | -3.6% [at 5.75 µM] |
| Cc1ccc(Cn2nnc3c(=O)n(CC(=O)N4CCCCC4)cnc32)cc1 |  | inactive |
| COC(=O)Cn1c(=NC(=O)CSCC(=O)Nc2cc(C)on2)sc2ccccc21 |  | inactive |
| COc1cc(C[C@H](C)N)c(OC)cc1I |  | inactive |

| SMILES | Potency | activity change, negative = inhibition |
| --- | --- | --- |
| NCCNCC1CCNCC1 |  | -0.8% [at 5.75 µM] |
| O=C(CSc1nc2ccccc2o1)N1CCN(c2ccc(Cl)cc2)CC1 |  | inactive |
| Cc1ccsc1-c1nc(CSCC(=O)NCCN2CCCC2)c(C)o1 |  | inactive |
| COc1ccc(OCC(=O)N2CCN(C(=O)c3cccs3)CC2)cc1 |  | inactive |
| CCn1c(NCCc2ccc(OC)c(OC)c2)nc2c1c(=O)n(C)c(=O)n2C |  | inactive |
| COc1ccc2[nH]c(=O)c(CN(Cc3nnnn3CCc3ccccc3)CC3CCCO3)cc2c1 (stereo not given) |  | inactive |
| CCOC(=O)c1sc(=S)n2c1[nH]c(=O)c1ccc(C(=O)OC)cc12 |  | inactive |
| O=C(Nc1ccc(NC(=O)c2cccs2)cn1)c1ccco1 |  | inactive |
| CCC(=O)Nc1ccc2c(c1)nc(CCN1CCN(C)CC1)n2C |  | inactive |
| CC(C)CCNC(=O)CN(C(=O)Cn1nnc(-c2ccc(F)cc2)n1)C1CCCC1 |  | inactive |
| CCOC(=O)c1nnn(-c2nc(OC)nc(N(C)C)n2)c1-c1ccccc1 |  | inactive |
| CCCCSc1nnc(-c2ccc(NC(=O)CC)cc2)n1C |  | inactive |
| NC(=NC(=O)c1ccccc1)C1=C(O)CCC1=O |  | inactive |
| CC(C)(O/N=C(\C(=O)N[C@@H]1C(=O)N2C(C(=O)[O-])=C(C[n+]3ccccc3)CS[C@@H]12)c1csc(N)n1)C(=O)O | 3.98 µM (active) |  |
| Cc1cc(C(=O)O)ccc1[N+](=O)[O-] |  | inactive |
| CCOC(=O)N1CCN(C(=O)c2n[nH]c(=O)c3ccccc23)CC1 |  | inactive |
| O=C(C(NS(=O)(=O)c1cccc2nsnc12)c1ccccc1)N1CCN(c2ccccn2)CC1 (stereo not given) |  | inactive |
| COCCCNC(=O)c1ccc(CNS(=O)(=O)c2ccc(NC(C)=O)cc2)cc1 |  | inactive |
| Clc1ccc(CSc2nnc([C@@H]3CCCN3)o2)cc1 |  | inactive |
| O=C(NCc1ccccn1)Nc1ccc(F)cc1 |  | inactive |
| CC12CN(Cc3ccccc3)CC(C)(CN(Cc3ccccc3)C1)C2=NO |  | inactive |
| COc1ccc2occ(C(=O)c3ccc(N=C(C)N(C)C)cc3)c2c1 |  | inactive |
